Assay results taken from PubChem BioAssay (NCI).
About 83,000 compounds went through this panel and 20% of them were active in at least one assay; those are over-represented in the sample as a whole.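 Testing used 96-well plates and a 48-hour single-concentration exposure. Example: -40 means 40% of the starting cells died.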 Activity calls are given as the source filed them. How the source made its calls: active means growth percent below 10; inactive means the rest.

Key:
Experiment in all cases: NCI-60 one-dose screen, 48 h (100 = growth as untreated, 0 = no growth, -100 = all killed)
Settings in all cases: 10 µM unless noted
MOLT-4 leukemia = system: MOLT-4 leukemia
SR leukemia = system: SR leukemia
RPMI-8226 leukemia = system: RPMI-8226 leukemia
OVCAR-8 ovarian = system: OVCAR-8 ovarian
OVCAR-5 ovarian = system: OVCAR-5 ovarian
OVCAR-4 ovarian = system: OVCAR-4 ovarian
SK-OV-3 ovarian = system: SK-OV-3 ovarian
IGROV1 ovarian = system: IGROV1 ovarian
OVCAR-3 ovarian = system: OVCAR-3 ovarian
HS 578T breast = system: HS 578T breast
NCI/ADR-RES ovarian = system: NCI/ADR-RES ovarian
T-47D breast = system: T-47D breast
BT-549 breast = system: BT-549 breast
MDA-MB-435 melanoma = system: MDA-MB-435 melanoma
SW-620 colon = system: SW-620 colon
MCF7 breast = system: MCF7 breast
HCT-116 colon = system: HCT-116 colon
HCC-2998 colon = system: HCC-2998 colon
KM12 colon = system: KM12 colon

Measured: growth

Clc1cccc(Cl)c1Cl
inactive: MOLT-4 leukemia 104% | SR leukemia 92.7% | RPMI-8226 leukemia 110% | OVCAR-8 ovarian 112% | OVCAR-5 ovarian 97.8% | OVCAR-4 ovarian 106% | SK-OV-3 ovarian 104% | IGROV1 ovarian 104% | OVCAR-3 ovarian 94.2% | HS 578T breast 102% | NCI/ADR-RES ovarian 105% | T-47D breast 85.8% | BT-549 breast 102% | MDA-MB-435 melanoma 105% | SW-620 colon 105% | MCF7 breast 93.5% | HCT-116 colon 98.9% | HCC-2998 colon 99.8% | KM12 colon 100%

COC(=O)[C@H](Cc1ccccc1)NC(=O)c1csc([C@@H](C[C@H](C(C)C)N(C)C(=O)[C@@H](NC(=O)[C@H]2CCCCN2C)C2CC2)OC(C)=O)n1
inactive: MOLT-4 leukemia 10.1% | RPMI-8226 leukemia 10.3% | OVCAR-8 ovarian 17% | OVCAR-5 ovarian 32.3% | OVCAR-4 ovarian 49.7% | IGROV1 ovarian 29.1% | NCI/ADR-RES ovarian 15.9% | T-47D breast 28.3% | SW-620 colon 22.8% | MCF7 breast 19.5% | HCC-2998 colon 16.1%
active: SR leukemia 6.23% | SK-OV-3 ovarian 4.51% | OVCAR-3 ovarian -21.4% | HS 578T breast 6.85% | BT-549 breast 2.98% | MDA-MB-435 melanoma -44.4% | HCT-116 colon -16.9% | KM12 colon 2.87%

Cc1cc(N(CCCl)CCCl)ccc1C=Nc1cccnc1
inactive: MOLT-4 leukemia 52.1% | SR leukemia 43.9% | RPMI-8226 leukemia 78.3% | OVCAR-8 ovarian 78.2% | OVCAR-5 ovarian 28.2% | OVCAR-4 ovarian 80.6% | SK-OV-3 ovarian 61.3% | IGROV1 ovarian 99.2% | OVCAR-3 ovarian 87.5% | HS 578T breast 113% | NCI/ADR-RES ovarian 71.6% | T-47D breast 45.3% | BT-549 breast 86.9% | MDA-MB-435 melanoma 101% | SW-620 colon 85.3% | MCF7 breast 36.5% | HCT-116 colon 77.6% | HCC-2998 colon 90.7% | KM12 colon 102%

COC(=O)[C@@H](C)C[C@H](Cc1ccccc1)NC(=O)c1csc([C@@H](C[C@H](C(C)C)N(C)C(=O)[C@@H](NC(=O)[C@H]2CCCN2C)C2CC2)OC(C)=O)n1
active: OVCAR-3 ovarian -34.5% | HS 578T breast 3.36% | BT-549 breast -9.2% | MDA-MB-435 melanoma -20.6% | HCT-116 colon 1.11% | KM12 colon 1.92%
inactive: MOLT-4 leukemia 12.3% | SR leukemia 11.2% | RPMI-8226 leukemia 13.9% | OVCAR-8 ovarian 33.4% | OVCAR-5 ovarian 46.8% | OVCAR-4 ovarian 51.6% | SK-OV-3 ovarian 25.7% | IGROV1 ovarian 27.1% | NCI/ADR-RES ovarian 12.4% | T-47D breast 40.9% | SW-620 colon 30.6% | MCF7 breast 21.7% | HCC-2998 colon 14.8%

CC[C@H](C)[C@H](NC(=O)c1nccn1C)C(=O)N(C)[C@H](C[C@@H](OC(C)=O)c1nc(C(=O)N[C@@H](Cc2ccccc2)C[C@H](C)C(=O)OC)cs1)C(C)C
active: OVCAR-3 ovarian -19.8% | BT-549 breast 0.0991% | MDA-MB-435 melanoma -48% | HCT-116 colon 3.27%
inactive: MOLT-4 leukemia 15.9% | SR leukemia 14.2% | RPMI-8226 leukemia 24.6% | OVCAR-8 ovarian 16.3% | OVCAR-5 ovarian 38% | OVCAR-4 ovarian 48.4% | SK-OV-3 ovarian 19.4% | IGROV1 ovarian 35.6% | HS 578T breast 20.6% | NCI/ADR-RES ovarian 16.5% | T-47D breast 47.9% | SW-620 colon 26.1% | MCF7 breast 17.5% | HCC-2998 colon 31.5% | KM12 colon 11.1%

O=C(CC1(O)C(=O)N(Cc2ccccc2)c2ccc(Br)cc21)c1ccc(C(=O)NCC2CCC3(CC2)OOC2(CCCCC2)OO3)cc1 (stereo unspecified)
active: MOLT-4 leukemia -37.3% | SR leukemia -40.7% | RPMI-8226 leukemia -7.69% | OVCAR-8 ovarian -40.9% | OVCAR-4 ovarian -34.1% | IGROV1 ovarian -36.2% | OVCAR-3 ovarian -84.1% | NCI/ADR-RES ovarian -44.8% | T-47D breast -29.2% | MDA-MB-435 melanoma 4.94% | SW-620 colon -16.5% | KM12 colon -57.5%
inactive: OVCAR-5 ovarian 12.4% | SK-OV-3 ovarian 83.4% | HS 578T breast 22.6% | BT-549 breast 33.9% | MCF7 breast 31.5% | HCT-116 colon 35.5% | HCC-2998 colon 102%

CO[C@H]1CC[C@@]2(C)C(=CC[C@@H]3[C@@H]2CC[C@]2(C)C(=O)C(=O)C[C@@H]32)C1
inactive: MOLT-4 leukemia 115% | SR leukemia 107% | RPMI-8226 leukemia 88.9% | OVCAR-8 ovarian 93.3% | OVCAR-5 ovarian 103% | OVCAR-4 ovarian 113% | SK-OV-3 ovarian 103% | IGROV1 ovarian 120% | OVCAR-3 ovarian 105% | HS 578T breast 92.6% | NCI/ADR-RES ovarian 104% | T-47D breast 97.1% | BT-549 breast 106% | MDA-MB-435 melanoma 112% | SW-620 colon 100% | MCF7 breast 102% | HCT-116 colon 97% | HCC-2998 colon 109% | KM12 colon 111%

CCNc1nc(Cl)nc(NCC)n1
inactive: MOLT-4 leukemia 69.8% | SR leukemia 75.8% | RPMI-8226 leukemia 94.3% | OVCAR-8 ovarian 58.9% | OVCAR-5 ovarian 104% | OVCAR-4 ovarian 95.6% | SK-OV-3 ovarian 109% | IGROV1 ovarian 29.4% | OVCAR-3 ovarian 108% | HS 578T breast 96.8% | NCI/ADR-RES ovarian 101% | T-47D breast 91% | BT-549 breast 108% | MDA-MB-435 melanoma 94.8% | SW-620 colon 101% | MCF7 breast 98.7% | HCT-116 colon 88.1% | HCC-2998 colon 104% | KM12 colon 106%

C/C=C(\C)C(=O)O[C@@H]1C(O)[C@H]2OC(COC(=O)CCC(=O)CCCCCC[C@H](CCCCC)O[C@@H]3OC(C)[C@H](OC(C)=O)C(O)[C@H]3O2)[C@H]1OC(=O)/C=C/c1ccccc1 (stereo partly specified)
inactive: MOLT-4 leukemia 37.7% | OVCAR-8 ovarian 24% | OVCAR-5 ovarian 49.2% | OVCAR-4 ovarian 18% | SK-OV-3 ovarian 12.1% | IGROV1 ovarian 27.3% | OVCAR-3 ovarian 15.4% | HS 578T breast 28.7% | NCI/ADR-RES ovarian 38.5% | BT-549 breast 22.1% | SW-620 colon 24.6% | MCF7 breast 17.6% | HCC-2998 colon 39.3% | KM12 colon 16.4%
active: SR leukemia -7.08% | RPMI-8226 leukemia 2.87% | T-47D breast -6.33% | MDA-MB-435 melanoma 0.295% | HCT-116 colon 8.86%

CCCCN1CCCC[C@@H]1C(=O)N[C@H](C(=O)N(C)[C@H](C[C@@H](OC(C)=O)c1nc(C(=O)NC2CCC(C(=O)OC)CC2)cs1)C(C)C)C(C)C (stereo partly specified)
inactive: MOLT-4 leukemia 19.2% | SR leukemia 20.4% | RPMI-8226 leukemia 16.8% | OVCAR-8 ovarian 24.6% | OVCAR-5 ovarian 57% | OVCAR-4 ovarian 52.2% | SK-OV-3 ovarian 23.9% | IGROV1 ovarian 39.5% | HS 578T breast 14.5% | NCI/ADR-RES ovarian 41.2% | T-47D breast 27.4% | BT-549 breast 40.1% | SW-620 colon 19.5% | MCF7 breast 24.6% | HCT-116 colon 14% | HCC-2998 colon 67.6% | KM12 colon 24.6%
active: OVCAR-3 ovarian -29.5% | MDA-MB-435 melanoma -43.9%

CC(=O)OC[C@]1(C)C=C2C(=O)[C@](C)(O)C3(CC3)C(C)=C2[C@H]1O
inactive: MOLT-4 leukemia 12.2% | RPMI-8226 leukemia 75.8% | KM12 colon 10.4%
active: SR leukemia 9.64% | OVCAR-8 ovarian -0.446% | OVCAR-5 ovarian -14.4% | OVCAR-4 ovarian -9.54% | SK-OV-3 ovarian -40.4% | IGROV1 ovarian -31.1% | OVCAR-3 ovarian -29.4% | HS 578T breast -21.5% | NCI/ADR-RES ovarian -18.7% | T-47D breast -8.92% | BT-549 breast -42.4% | MDA-MB-435 melanoma -24.1% | SW-620 colon 0.025% | MCF7 breast 1.05% | HCT-116 colon 0.12% | HCC-2998 colon -59.8%

O=C(CCCCCNC1=CC(=O)c2ccccc2C1=O)NCCC[Te]c1ccccc1
inactive: MOLT-4 leukemia 29.7% | SR leukemia 38.3% | RPMI-8226 leukemia 10.5%
active: OVCAR-8 ovarian 8.94% | OVCAR-5 ovarian -37% | OVCAR-4 ovarian -44.8% | SK-OV-3 ovarian -39.6% | IGROV1 ovarian -24% | OVCAR-3 ovarian -43.8% | HS 578T breast -9.34% | NCI/ADR-RES ovarian -0.191% | T-47D breast -60.5% | BT-549 breast -27.7% | MDA-MB-435 melanoma -15.5% | SW-620 colon -7.07% | MCF7 breast 4.88% | HCT-116 colon -51% | HCC-2998 colon -48.7% | KM12 colon -41.6%

Cc1cc(C)c(CBr)c(C)c1
inactive: MOLT-4 leukemia 96.3% | SR leukemia 107% | RPMI-8226 leukemia 100% | OVCAR-8 ovarian 99.4% | OVCAR-5 ovarian 96.6% | OVCAR-4 ovarian 127% | SK-OV-3 ovarian 104% | IGROV1 ovarian 99.2% | OVCAR-3 ovarian 113% | HS 578T breast 106% | NCI/ADR-RES ovarian 103% | T-47D breast 101% | BT-549 breast 105% | MDA-MB-435 melanoma 111% | SW-620 colon 103% | MCF7 breast 96.4% | HCT-116 colon 110% | HCC-2998 colon 114% | KM12 colon 105%

CC[C@H](C)[C@H](NC(=O)c1cccn1C)C(=O)N(C)[C@H](C[C@@H](OC(C)=O)c1nc(C(=O)N[C@@H](Cc2ccccc2)C[C@H](C)C(=O)OC)cs1)C(C)C
inactive: MOLT-4 leukemia 16.2% | SR leukemia 14.4% | RPMI-8226 leukemia 18.6% | OVCAR-8 ovarian 15.6% | OVCAR-5 ovarian 43.5% | OVCAR-4 ovarian 46.9% | SK-OV-3 ovarian 10.8% | IGROV1 ovarian 23% | HS 578T breast 27% | T-47D breast 64% | SW-620 colon 26.2% | MCF7 breast 15% | HCC-2998 colon 18.4% | KM12 colon 10%
active: OVCAR-3 ovarian -3.92% | NCI/ADR-RES ovarian 7.66% | BT-549 breast -27% | MDA-MB-435 melanoma -18.2% | HCT-116 colon -3.74%
